The values below come from PubChem BioAssay (Tox21).

The nature of assay [1]: A CellTox Green Cytotoxicity Assay to monitor cytotoxicity in HEK293 cells - 40 hour (AID 1224871). Also: nearly all actives have a fitted effect of over 45% in size. Also: potency is read from the fitted curve at half-maximal effect. The method in brief:
(§1)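 Tox21 screen in HEK293: membrane-impermeant cyanine dye fluoresces on binding dead-cell DNA; compound pinned 5 h post-seeding, plates held at 37 C, signal read repeatedly through 40 h.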

Assay [2] in a line: qHTS RealTime-Glo MT Cell Viability Assay in HEK293 cells - 16 hour (AID 1224872). Also: nearly all actives have a fitted effect of over 50% in size. Also: potency is read from the fitted curve at half-maximal effect. In short, it runs like this: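 Reads taken at 0, 8, 16, 24, 32 and 40 h from the same wells. HEK293 cells (600/well) carried RealTime-Glo reagents from seeding, with compound added after a 5 h settle at 37 C.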
On the technique in general: Quantitative high-throughput screening tests each substance at several concentrations.

Assay [3] in a line: qHTS RealTime-Glo MT Cell Viability Assay in HepG2 cells - 8 hour (AID 1224873). Also: nearly all actives have a fitted effect of over 55% in size. Also: potency is read from the fitted curve at half-maximal effect. The method in brief:
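HepG2 cells (600/well) mixed with RealTime-Glo MT reagent, settled 5 h at 37 C/5% CO2 before compound addition. Nonlytic NanoLuc luminescence from viable-cell prosubstrate reduction read repeatedly during 40 h treatment at 37 C.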

Assay [4] in a line: qHTS RealTime-Glo MT Cell Viability Assay in HEK293 cells - 40 hour (AID 1224874). Also: nearly all actives have a fitted effect of over 50% in size. Also: potency is read from the fitted curve at half-maximal effect. Particulars: RealTime-Glo luminescence; max response: stronger effect = lower value. In short, it runs like this:
(§2)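 HEK293 + NanoLuc + prosubstrate, 600 cells/well; 5 h, 37 C/5% CO2; compound 23 nL in DMSO by pintool; 37 C; luminescence read at 0, 8, 16, 24, 32 and 40 h time points.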

A short description of assay [5]: A CellTox Green Cytotoxicity Assay to monitor cytotoxicity in HEK293 cells - 24 hour (AID 1224875). Also: nearly all actives have a fitted effect of over 45% in size. Also: potency is read from the fitted curve at half-maximal effect. The method in brief:
as §1

Assay [6] can be described thus: A CellTox Green Cytotoxicity Assay to monitor cytotoxicity in HepG2 cells - 16 hour (AID 1224876). Also: nearly all actives have a fitted effect of over 45% in size. Also: potency is read from the fitted curve at half-maximal effect. The method in brief:
(§3)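 Measurements at 0, 8, 16, 24, 32 and 40 h of treatment captured CellTox Green fluorescence in HepG2 cells that had been co-plated with reagent and preincubated 5 h at 37 C/5% CO2.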

The nature of assay [7]: qHTS RealTime-Glo MT Cell Viability Assay in HepG2 cells - 32 hour (AID 1224877). Also: nearly all actives have a fitted effect of over 55% in size. Also: potency is read from the fitted curve at half-maximal effect. The method in brief:
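HepG2 suspension premixed with RealTime-Glo reagents is plated at 600 cells per well and left 5 h at 37 C/5% CO2. Compounds in DMSO then go in, and bioluminescence reflecting viable cell number is recorded over 40 h.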

Assay [8] in a line: A CellTox Green Cytotoxicity Assay to monitor cytotoxicity in HepG2 cells - 24 hour (AID 1224878). Also: nearly all actives have a fitted effect of over 45% in size. Also: potency is read from the fitted curve at half-maximal effect. In short, it runs like this: as §3
Assay [9] in a line: A CellTox Green Cytotoxicity Assay to monitor cytotoxicity in HepG2 cells - 40 hour (AID 1224879). Also: nearly all actives have a fitted effect of over 40% in size. Also: potency is read from the fitted curve at half-maximal effect. The method in brief: as §3
A short description of assay [10]: qHTS RealTime-Glo MT Cell Viability Assay in HEK293 cells - 0 hour (AID 1224880). The method in brief: as §2

Molecules are shown by their SMILES. “And” between values parts separate entries of the source, which are not always exact repeats. Equal entries are not always repeated. Inconclusive results are not listed. Some compounds were tested as several samples or in several runs, with calls that do not always agree. The source made the active and inactive calls. Calls follow the shape of the dose curve; as a rule, active = well fitted curve in the direction sought with a large enough effect in the repeat runs; inconclusive = weak or mixed curves; inactive = no such curve, though single readings can be large; an effect the other way counts as inactive or inconclusive.
% is scaled to controls: 0 for no effect and ±100 for the full control effect.

Take `C[N+](C)(C)CC(=O)[O-]`: the Potency result in [1], in assay [2], in assay [3], in assay [5], in assay [6] and in [7] was “inactive” throughout. Further, the Potency result in assay [8], in [9] and in assay [10] was “inactive” throughout. In addition, the max response in assay [4] was 3.4% (inactive) and 10.8% (inactive).
Turning to `CCOP(=S)(OCC)SCSC(C)(C)C`, the Potency entry in [1], in assay [2], in assay [3], in [5], in assay [6] and in assay [7] was “inactive” throughout. For the same compound, the Potency result in assay [8], in assay [9] and in assay [10] was “inactive” throughout. Besides, the max response in [4] was 5.63% (inactive) and -1.38% (inactive).
Regarding `Nc1ccc2ccccc2c1`, the Potency result in [1], in assay [2], in assay [3], in [5], in assay [6] and in [7] was “inactive” in each case. Further, the Potency entry in assay [8] and in assay [9] was “inactive” throughout. For the same compound, the max response in assay [4] was 5% (inactive).
On to `COc1ccc(O)c(C(C)(C)C)c1`, for which the Potency entry in assay [1], in assay [2], in assay [3], in [5], in assay [6] and in [7] was “inactive” each time. Moreover, the max response in [4] is -6.92% (inactive) and 11.9% (inactive).
Regarding `N#Cc1cccnc1`, the Potency entry in [1], in [2], in [3], in assay [5], in assay [6] and in assay [7] was “inactive” throughout. Further, the Potency entry in assay [8] and in [9] was “inactive” in each case. In [4], the max response is -3.64% (inactive) and -3.39% (inactive).
Regarding `C=CC(=O)OCC(CC)(COC(=O)C=C)COC(=O)C=C`, the Potency in [1] was 4.48 µM (active) and 7.76 µM (active); in assay [2] it was 6.33 µM (active) and 12.3 µM (active); in assay [3] it was 22.5 µM (active) and 9.77 µM (active); in assay [4] it was 3.56 µM (active) and 9.77 µM (active); in assay [7] it was 25.2 µM (active) and 12.3 µM (active); in [8], 14.2 µM (active). Further, in [9], the Potency was 12.6 µM (active). Besides, the Potency entry in assay [5], in [6] and in [10] was “inactive” each time.
With `CC(C)COC(=O)c1ccccc1C(=O)OCC(C)C`, the Potency entry in assay [1], in assay [2], in assay [3], in [5], in [6] and in assay [7] was “inactive” in each case. Besides, the Potency entry in assay [8] and in assay [9] was “inactive” throughout. The max response in assay [4] was 8.51% (inactive) and 5.74% (inactive).
With `CCOC(=O)c1ccccc1N`, the Potency result in assay [1], in [2], in [3], in assay [5] and in [7] was “inactive” in each case. Moreover, the max response in assay [4] was -0.283% (inactive) and 0.344% (inactive). Besides, the Potency entry was “inactive and 49 µM (active)” in assay [6]; “inactive and 49 µM (active)” in assay [8]; “inactive and 54.9 µM (active)” in [9].
Take `CCC[CH2][Sn]([Cl])([Cl])[CH2]CCC`: the Potency was 351 nM (active) and 490 nM (active) in assay [1]; 198 nM (active) and 174 nM (active) in [2]; 7.86 µM (active) and 8.71 µM (active) in assay [3]; 88.2 nM (active) and 110 nM (active) in assay [4]; 556 nM (active) and 2.19 µM (active) in [5]; 2.22 µM (active) and 1.74 µM (active) in [6]. Further, the Potency in [7] is 222 nM (active) and 155 nM (active); in [8], 442 nM (active) and 436 nM (active); in assay [9] it was 313 nM (active) and 309 nM (active).
Take `c1ccc(C2CO2)cc1` (stereo unspecified): the Potency result in [1], in assay [2], in assay [3], in [5], in assay [6] and in assay [7] was “inactive” each time. Besides, the Potency result in assay [8], in [9] and in [10] was “inactive” in each case. In addition, in [4], the max response was -2.54% (inactive) and -3.91% (inactive).
On to `CN(C)c1nc(=O)n(C2CCCCC2)c(=O)n1C`, for which the Potency entry in assay [1], in assay [2], in assay [3], in assay [5], in assay [6] and in assay [7] was “inactive” throughout. In addition, the Potency entry in [8] and in assay [9] was “inactive” in each case. For the same compound, the max response in assay [4] was 6.15% (inactive) and 0.589% (inactive).
With `Nc1ncn[nH]1`, the Potency result in [1], in [2], in assay [3], in assay [5], in assay [6] and in assay [7] was “inactive” in each case. Besides, the Potency result in assay [8] and in assay [9] was “inactive” each time. For the same compound, in assay [4], the max response is -0.91% (inactive) and 1.15% (inactive).
Regarding `CNC(=O)CSP(=S)(OC)OC`, the Potency entry in assay [1], in assay [2], in assay [3], in assay [5], in assay [6] and in assay [7] was “inactive” throughout. In addition, the Potency result in assay [8] and in assay [9] was “inactive” each time. In assay [4], the max response was -14.6% (inactive) and -0.812% (inactive).
Take `ClCc1ccccn1`: the Potency entry in assay [1], in [2], in assay [3], in assay [5], in assay [6] and in assay [7] was “inactive” throughout. For the same compound, the Potency result in [8] and in assay [9] was “inactive” throughout. The max response in [4] is 0.166% (inactive) and 14.2% (inactive).
In the case of `NC(=O)CN1CCCC1=O`, the Potency result in assay [1], in [2], in assay [3], in [5], in [6] and in assay [7] was “inactive” throughout. Further, the Potency entry in assay [8] and in [9] was “inactive” throughout. The max response in [4] was 3.12% (inactive) and 0.0955% (inactive).
Consider `ClC(Cl)=C(Cl)C(Cl)=C(Cl)Cl`, for which the Potency result in assay [1], in [2], in assay [3], in [5], in assay [6] and in assay [7] was “inactive” each time. Further, the Potency result in assay [8] and in assay [9] was “inactive” throughout. Further, the max response in assay [4] is 3.65% (inactive) and 8.28% (inactive).
Take `CC(C)(O)C#N`: the Potency result in assay [1], in assay [2], in [3], in assay [5], in assay [6] and in assay [7] was “inactive” in each case. The Potency entry in [8], in [9] and in [10] was “inactive” each time. The max response in [4] is 1.12% (inactive) and 7.67% (inactive).
For the compound `CC(C)(c1ccc(OCC2CO2)cc1)c1ccc(OCC2CO2)cc1` (stereo unspecified), the Potency result in assay [1], in assay [2], in [3], in assay [5], in [6] and in assay [7] was “inactive” each time. Moreover, the Potency result in [8], in assay [9] and in assay [10] was “inactive” throughout. For the same compound, in [4], the max response was -0.153% (inactive).
